The panel holds about 83,000 compounds, 20% with a hit somewhere; the sample as a whole holds those more often.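 Step 1: grow cells in 96-well plates. Step 2: add test compound at a single concentration. Step 3: incubate 48 h. Step 4: record percent growth.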 Values without a mark were called inactive. Active and inactive are the calls of the source. The calls were made as follows: active = growth percent below 10; inactive = the rest.
Test system: HL-60(TB) leukemia
Assay: NCI-60 one-dose screen, 48 h (100 = growth as untreated, 0 = no growth, -100 = all killed)
Settings: 10 µM unless noted

Row | SMILES | growth
1 | CCOC(=O)C1=C(C)NC(C)=C(C(=O)OCc2ccccc2)C1c1cccc(C#N)c1 (stereo not drawn) | 16.1%
2 | COc1ccc(/C(=N\NC(N)=S)c2ccc(Cl)cc2)cc1OC | 13.2%
3 | COc1cc(/C=N/n2cnc3oc(-c4ccccc4)cc3c2=N)cc(CN2CCN(C)CC2)c1O | 110%
4 | C#C[C@]1(O)CC[C@H]2[C@@H]3CC=C4c5sc(-c6ccccn6)nc5CC[C@]4(C)[C@H]3CC[C@@]21C | 41.4%
5 | CC[C@H](CO)Nc1ccc2ncc(C#Cc3cncc(C(=O)Nc4ccc(CN5CCN(C)CC5)c(C(F)(F)F)c4)c3)n2n1 | -46.3% (active)
6 | Cc1cc2ncc(-c3cc4ccccc4c(N4CCN(C)CC4)n3)nc2cc1C | -31.9% (active)
7 | COc1cc(OC)c(S(=O)(=O)NNC(=O)c2ccncc2)cc1C(=O)/C=C/c1ccc(C)cc1 | 51.2%
8 | CC(=O)Nc1nc2c(s1)C1=CC[C@H]3[C@@H]4CC[C@H](C(C)=O)[C@@]4(C)CC[C@@H]3[C@@]1(C)CC2 | 52.5%
9 | COc1ccc(C(=O)CSc2nc3c(c(Nc4ccc(S(N)(=O)=O)cc4)n2)CCCC3)cc1 | 101%
10 | CCCC(=O)NC(c1cccnc1)c1cc(Cl)c2cccnc2c1O (stereo not drawn) | 34.1%
11 | CCOC(=O)c1c(Nc2ccccc2)nn2c(-c3ccccc3)ccnc12 | 80.7%
12 | O=C(CSc1nnc(-c2cccs2)n1-c1ccccc1)Nc1ccccc1 | 76%
13 | CC1(C)CC[C@]2(C(=O)N3CCCNCC3)CC[C@]3(C)C(=CC[C@@H]4[C@@]5(C)CCC(=O)C(C)(C)[C@@H]5CC[C@]43C)[C@H]2C1 | 104%
